# High-throughput results (PubChem)
# G9a inh: qHTS Assay for Inhibitors of Histone Lysine Methyltransferase G9a | G9a H3K9 monomethylation, AlphaScreen, 2 h | Potency, µM (top dose mostly 102 µM), for the others: at the top dose activity, negative = inhibition, actives largely listed as inhibitors | actives 8.8% (n = 350,000); note: % is set by controls: 0 for no effect and ±100 for the full control effect; nearly all actives have a fitted effect of over 75% in size
#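 Signal arises when biotinylated H3K9 peptide, once monomethylated, bridges streptavidin donor and antibody-captured acceptor beads. Enzyme at 20 nM was preincubated 15 min with test compounds; peptide 500 nM and SAM 20 uM then reacted for 2 h.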
# BAZ2B block: qHTS Assay for Inhibitors of BAZ2B. Potency, µM (doses to about 114 µM), for inactives: at the top dose activity change, negative = inhibition, usual class: inhibitors. AlphaScreen BAZ2B-H3K14Ac peptide displacement. Bromodomain adjacent to zinc finger domain protein 2B (Homo sapiens), Q9UIF8. actives 4.4% (n = 360,000). AID 504333, 2011; note: % is set by controls: 0 for no effect and ±100 for the full control effect; nearly all actives have a fitted effect of over 60% in size
#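 AlphaScreen luminescence quantifies BAZ2B engagement of H3K14Ac peptide; the protein and biotinylated peptide are both at 50 nM final, buffer PBS pH 7.4 with 0.01% Tween-20, all steps at room temperature.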
# HP1b chromo inh: HTS for Inhibitors of HP1-beta Chromodomain Interactions with Methylated Histone Tails; Chromobox protein homolog 1 (Homo sapiens), P83916; AlphaScreen HP1-beta / biotin-H3K9me3 peptide binding; Potency, µM (highest dose often 114 µM), inactives show at the top dose activity change, negative = inhibition, hits mostly inhibitors; actives 0.56% (n = 390,000); AID 540317, 2011; note: nearly all actives have a fitted effect of over 70% in size
#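 HP1-beta protein (50 nM final) preincubated 30 min at room temperature with biotinylated H3(1-18)K9me3 peptide (50 nM) in PBS pH 7.4, 0.01% Tween-20, then compound added for 30 min. AlphaScreen streptavidin donor/nickel chelate acceptor beads (10 ug/mL final), 30 min dark, luminescence read.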
# JMJD2A Tudor: qHTS Assay for Inhibitors of JMJD2A-Tudor Domain; AID 504339, 2011; actives 4.4% (n = 390,000); Potency, µM (highest dose often 114 µM), without a hit: at the top dose activity change, negative = inhibition, most hits filed as inhibitors; Lysine-specific demethylase 4A (Homo sapiens), O75164; AlphaScreen JMJD2A-Tudor / H3K4me3 peptide binding; note: % is set by controls: 0 for no effect and ±100 for the full control effect; nearly all actives have a fitted effect of over 50% in size
# Sfp PPTase inh: qHTS Assay for Inhibitors of Bacillus subtilis Sfp phosphopantetheinyl transferase (PPTase) | Potency, µM, for inactives: largest response in the series, negative = inhibition, usual class: inhibitors | actives 3.5% (n = 310,000) | 4'-phosphopantetheinyl transferase ffp (Bacillus subtilis), Q9F4F7 | Biochemical Sfp PPTase activity, qHTS;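 note: the enzyme is Sfp with the accession as filed and its product quenches rhodamine fluorescence; 0% = enzyme reaction without inhibitor and -100% = no enzyme wells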
#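 Buffer: 50 mM Hepes-Na pH 7.6, 10 mM MgCl2, 0.01% Nonidet P-40, 0.01% BSA. Enzyme 15 nM, pre-exposed to compound 15 min; substrates then added and fluorescence change tracked over 30 min.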
# The depositor's hits bear a star; ? = inconclusive; . = no result shown; [ ] = dose if it differs, or a comment. A selection: hits, their analogues and other compounds. The true share with any hit is near 12%. Calls come from the whole dose curve; as a rule, active = well fitted curve in the direction sought with a large enough effect; inconclusive = small, poorly fitted or top-dose-only effect, or another doubt; inactive = no such curve, though single readings can be large; an effect the other way counts as inactive or inconclusive. Potency is the fitted concentration of half-maximal effect.
SMILES,G9a inh,BAZ2B block,HP1b chromo inh,JMJD2A Tudor,Sfp PPTase inh
CC(=O)c1ccc(NS(=O)(=O)c2ccc(Br)s2)cc1,1%[59 µM],0%,43%,3%,.
CC(C)CCCC(C)C1CCC2C3CC=C4CC(O)CCC4(C)C3CCC12C (configuration not stated),.,.,.,.,1%
C=CCn1c(Cc2csc(N)n2)nnc1SCC(=O)OCC,9%[59 µM],28µM*,17%,45µM*,-7%
COC(=O)C1=C(C)N(C)C(=O)NC1c1ccc(O)c(OC)c1 (configuration not stated),-10%[59 µM],-5%,20%,-25%,-4%
O=C1c2ccccc2C(=O)C1c1ccnc2ccccc12,-12%[59 µM],3%,79%,79µM*,15%
C=CCSc1nnc(NC(=O)CSc2nc3ccccc3[nH]2)s1,1.8µM*,-8%,27%,1%,17%
CCOC(=O)c1ccc(NC(=O)c2csnn2)cc1,-47%[59 µM],-36%,23%,-16%,.
Cc1ccc(-n2nnnc2SCC(=O)Nc2cc(C)on2)c(C)c1,5%,-17%,29%[57 µM],-4%,0%
c1ccc(-c2cc(NCCN3CCCCC3)c3ccccc3n2)cc1,40µM*,-21%,21%,-14%,-4%
O=C(Nc1ccc2ncccc2c1)c1ccccc1,.,-31%,-30%,22µM*,-1%
O=C(Cc1ccccc1)NCC(=O)N1CCN(c2ccccc2F)CC1,.,-3%,15%,-2%,4%
O=C(Nc1ccc(Cl)cc1)c1ccc2ncsc2c1,45µM*,2%,45%,3%,?
CCOC(=O)c1c(C)n(C)c2cc(Br)c(OC)cc12,12%,10%,42%,8%,15%
CC(=O)N1CCN(c2ccc(NS(=O)(=O)c3ccc(C)cc3)cc2)CC1,45µM*,-15%,9%,-26%,8%
CCOCC(=O)Nc1nnc(C)s1,45µM*,11%,18%,-2%,-1%
CCn1cnc2c(Nc3ccc(Cc4cccnc4)cc3)nc(C#N)nc21,.,.,.,-23%,.
COc1ccc(CN(Cc2ccccc2)C(=O)c2ccco2)cc1COc1ccc(NC(C)=O)cc1,.,.,0%,?,.
CCn1cc(C(=O)OCC(=O)Nc2cc(Cl)ccc2C)c(=O)c2ccc(C)nc21,-34%[59 µM],2%,25%,-7%,.
CCCNC(=O)N1CCN(S(C)(=O)=O)CC1,40µM*,-11%,37%,-7%[11.4 µM],-7%
COc1cc(OC)cc(C(=O)NC2CCSC2=O)c1 (configuration not stated),20%[59 µM],.,17%,-20%,7%
Cc1ccc(OCC(=O)OC2=C(C(=O)c3ccccc3)N(C)S(=O)(=O)c3ccccc32)cc1,20µM*,-18%,6%,?,.
O=S1(=O)c2cccc3cccc(c23)N1CCCN1CCN(c2ccc(F)cc2)CC1,0%[12.7 µM],.,.,.,16%
COc1cc2c(cc1OC)C(c1cc3cc4c(cc3[nH]c1=O)OCO4)N(C(=O)C1CC1)CC2 (configuration not stated),10%[59 µM],7%,18%,-24%,40µM*
CC1=[N+](C)c2ccc3ccccc3c2C1(C)C,8.9µM*,50µM*,-5%,?,?
CCn1c(C(C)NC(=O)c2cccs2)n[nH]c1=S (configuration not stated),13µM*,-5%,9%,7.1µM*,-12%
SMILES,G9a inh,BAZ2B block,HP1b chromo inh,JMJD2A Tudor,Sfp PPTase inh
CC1(C)SC2C(NC(=O)C(C(=O)O)c3ccccc3)C(=O)N2C1C(=O)O (configuration not stated),-7%[2.33 µM],.,.,.,-6%
Cc1ccc(CNC(=O)CN2C(=O)NC3(CC(C)CC(C)(C)C3)C2=O)cc1 (configuration not stated),17%[59 µM],-5%,36%,7%,.
O=C(Nc1ccc2nc[nH]c2c1)c1ccco1,-18%,-22%,3%,2%[11.4 µM],11%
COc1ccc(NS(=O)(=O)c2cc3[nH]c(=O)c(=O)[nH]c3cc2C)cc1Cl,-30%[59 µM],-15%,17%,-18%,.
O=C(Oc1ccc(C(=S)N2CCOCC2)cc1Br)c1ccccc1F,10µM*,-33%,?,-30%,22µM*
O=c1c2sccc2[nH]c(=S)n1-c1ccccc1,?,-17%,25%,5.6µM*,79µM*
Cc1ccc2nc(N3C(=O)C(O)=C(C(=O)c4ccc(C)o4)C3c3ccco3)sc2c1 (configuration not stated),?,50µM*,-12%,50µM*,.
O=C(O)C1CCN(C(=O)CSc2nc3ccccc3c(=O)n2-c2ccc(Cl)cc2)CC1,4%,2%,50%,2%,6%
Cc1cc2cc(CN(Cc3ccco3)S(=O)(=O)c3c(C)ccc4nsnc34)c(=O)[nH]c2cc1C,2%,-38%[57.1 µM],4%,-28%,50µM*
Cc1cc(C)cc(N2CCn3c2nc2c3c(=O)n(C/C=C/c3ccccc3)c(=O)n2C)c1,22%[59 µM],19%,68%,-9%,.
O=C(NCc1ccncc1)C(=O)Nc1nccs1,14µM*,?,8%,?,-10%
O=C1NC(=S)S/C1=C\c1cc(Cl)cc(Cl)c1O,.,.,45µM*,40µM*,.
CCc1nnc(NC(=O)c2cc(=O)c3cc(C)ccc3o2)s1,6%[59 µM],-9%,31%,-13%,.
CCOC(=O)c1c(C)[nH]c(C)c1S(=O)(=O)N1CCC(C(=O)NCc2cccc(OC)c2)CC1,-2%[59 µM],0%,11%,-12%,.
CCOC(=O)c1[nH]c2ccccc2c1NC(=S)Nc1ccccc1,45µM*,?,-7%,-14%,?
CCCN1CCN(C(=O)c2ccccc2-c2nc3ccccc3s2)CC1,40µM*,-31%,23%,-24%,10%
O=C(NC(=S)NNC(=O)c1ccccc1[N+](=O)[O-])c1ccccc1,2.5µM*,-3%,?,28µM*,35µM*
CC(C)CC(=O)Nc1ccc(C(=O)CN2CCN(c3ccc(O)cc3)CC2)cc1,5µM*,50µM*,-33%,?,56µM*
